Tests used:
Assay in all cases: PBM binding z-score (relative to random genomic background probes); higher = stronger binding; sequences stand for … in GC…GCGATTGACAGCGTAGAATGAAGG
[1] = system: PPARg:RXRa DBDmut IVT, anti-RXR (DBD mutation: RXRa K156A/R161A, NR concentration 270 nM, RXRa partner concentration 90 nM)
Method in brief: (§1)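 Ligand-free nuclear receptor dimers were applied to custom Agilent 4×180K protein-binding microarrays whose double-stranded probes carried direct-repeat seeds, single-nucleotide variants, half-site ablations and random human genomic background sequences in 34-nt variable regions. Incubation lasted 1 h. Binding z-scores were computed against the random background probes from regression-normalized fluorescence.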

[2] = system: PPARg:RXRa IVT, anti-PPARg (NR concentration 270 nM, RXRa partner concentration 90 nM)
Method in brief: as §1

[3] = system: PPARg DBDmut:RXRa IVT, anti-PPARg (DBD mutation: PPARg1 K132A/R137A, NR concentration 270 nM, RXRa partner concentration 90 nM)
Method in brief: as §1

[4] = system: PPARg DBDmut IVT, anti-PPARg (DBD mutation: PPARg1 K132A/R137A, NR concentration 270 nM)
Method in brief: as §1

[5] = system: PPARg homodimer (NR concentration 180 nM)
Method in brief: as §1

[6] = system: PXR:RXRa (NR concentration 270 nM, RXRa partner concentration 90 nM)
Method in brief: as §1

[7] = system: PXR homodimer (NR concentration 270 nM)
Method in brief: as §1

[8] = system: RARa:RXR (NR concentration 270 nM, RXRa partner concentration 90 nM)
Method in brief: as §1

[9] = system: RARa homodimer (NR concentration 270 nM)
Method in brief: as §1

[10] = system: RARb:RXRa (NR concentration 270 nM, RXRa partner concentration 90 nM)
Method in brief: as §1

[11] = system: RARb homodimer (NR concentration 270 nM)
Method in brief: as §1

[12] = system: RARg:RXRa (NR concentration 270 nM, RXRa partner concentration 90 nM)
Method in brief: as §1

[13] = system: RARg homodimer (NR concentration 270 nM)
Method in brief: as §1

[14] = system: RXRa DBDmut IVT, anti-RXR (DBD mutation: RXRa K156A/R161A, NR concentration 90 nM)
Method in brief: as §1

[15] = system: RXRa homodimer (NR concentration 180 nM)
Method in brief: as §1

[16] = system: THRa:RXRa (NR concentration 90 nM, RXRa partner concentration 90 nM)
Method in brief: as §1

[17] = system: THRa homodimer (NR concentration 90 nM)
Method in brief: as §1

[18] = system: VDR homodimer (NR concentration 270 nM)
Method in brief: as §1

Row | Sequence | PBM binding z-score [1] | PBM binding z-score [2] | PBM binding z-score [3] | PBM binding z-score [4] | PBM binding z-score [5] | PBM binding z-score [6] | PBM binding z-score [7] | PBM binding z-score [8] | PBM binding z-score [9] | PBM binding z-score [10] | PBM binding z-score [11] | PBM binding z-score [12] | PBM binding z-score [13] | PBM binding z-score [14] | PBM binding z-score [15] | PBM binding z-score [16] | PBM binding z-score [17] | PBM binding z-score [18]
1 | TAGCCTAGGACATTCAGGGGCCAGTATAGAAAGC | -0.851 | -0.425 | -0.632 | -1.43 | -1.03 | -0.401 | -0.611 | -0.598 | -0.859 | 0.541 | 0.77 | 0.352 | 0.546 | -0.698 | -0.1 | 0.588 | -0.132 | -0.236
2 | ACTATTACTTGAGACGAGGGCAACCGATAGGTTG | 0.899 | 1.15 | 0.818 | 1.3 | 1.24 | 0.601 | 0.904 | 0.426 | 1.54 | 1.3 | 1.67 | 0.798 | 0.981 | 1.01 | 0.63 | 1.15 | 1.02 | 1.76
3 | ATCTCTACGTAAAGTTCAGTGAAAGATCGATAGA | -0.332 | 0.634 | 1.64 | 1.55 | 1.75 | 1.93 | 1.97 | 1.39 | 1.12 | 3.02 | 2.6 | 2.27 | 2.86 | 1.51 | 1.2 | 0.674 | -0.289 | 2.27
4 | CCTGCTTGGTCATGGTCAGCTAATCTACAGTATG | 0.417 | 0.0763 | -1.17 | -0.614 | 0.0024 | -0.154 | -0.228 | -0.106 | -0.318 | 1.24 | 0.424 | 0.464 | 0.774 | 0.252 | 0.162 | -0.0915 | -0.506 | -0.205
5 | CCTGCTGGGCCATCAGGTCATTGATATCAACGTT | 1.27 | 1.52 | -0.402 | -0.46 | 0.175 | 1.55 | 0.128 | 1.83 | -0.97 | 2.02 | 2.51 | 2.06 | 2.01 | 0.287 | 1.01 | 3.19 | 2.31 | 1.01
6 | TTAGCAAGGTGAGCTGAGGTCGTTGATCCAACTC | 0.492 | 1.3 | -0.527 | -1.48 | -0.0688 | 4.92 | 0.566 | 2.28 | -1.15 | 1.59 | 1.52 | 1.03 | 0.726 | -0.339 | 1.13 | 4.75 | 1.97 | 2.37
7 | CCTTACTGGTCACGAGGTTATAGCACGACGAGCG | 1.37 | 2.01 | 1.13 | 0.311 | 1.78 | 1.55 | 0.447 | 2.19 | 1.15 | 2.46 | 1.98 | 2.5 | 1.86 | 0.396 | 2.28 | 1.91 | 1.11 | 1.13
8 | GCTTACGGGTCAACGGTTATAGCATGAATAGAAT | 4.03 | 4.42 | 2.69 | 0.764 | 1.62 | 3.16 | 0.0463 | 4.02 | 0.362 | 4.08 | 2.84 | 4.92 | 4.66 | 2.06 | 5.29 | 2.59 | -0.0988 | 0.695
9 | TCTCGGAGGACACGAAAGGTCAGAGGTCGACATC | 1.89 | 2.44 | -0.583 | -0.569 | 2.83 | 5.34 | 0.827 | 6.51 | 1.05 | 4.57 | 5.07 | 5.51 | 5.38 | 1.21 | 6.06 | 3.99 | 1.69 | 2.12
10 | CCGAGTAGGTTACGGGGCATTCAGGCAACGGTGA | 3.97 | 4.11 | -0.288 | -0.815 | 0.551 | 0.0878 | -0.35 | 0.636 | -0.584 | 1.5 | 1.11 | 1.02 | 1.07 | -0.416 | 1.16 | 0.851 | -0.136 | 0.121
11 | GCGACTGGGGCATCAGCAGGTTACCGTAACTTAA | 3.92 | 3.16 | -0.711 | -1.13 | 0.0663 | -0.0573 | -0.613 | 0.398 | -0.334 | 0.841 | 1.14 | 0.702 | 0.193 | -0.433 | 0.309 | 1.03 | -0.152 | -0.576
12 | CGAACTAGGTCATTCACAGGACAGTGAATAGTAA | 8.25 | 8.21 | 1.5 | 0.729 | 1.48 | 1.77 | 0.314 | 2.2 | 0.779 | 3.72 | 2.81 | 4.97 | 4.43 | 2.48 | 2.55 | 2.91 | 0.979 | 1.29
13 | TCCCGGAGGACACGAAAGGTCAGAGCTCGACATC | 1.58 | 1.17 | -0.696 | -0.402 | 2.86 | 3.87 | 0.5 | 4.24 | 1.11 | 4.25 | 4.78 | 4.89 | 5.23 | 0.811 | 3.89 | 3.88 | 1.31 | 0.948
14 | TCATATATGTAAACAGGTGAAAGTCCGTAAGTTA | 2.85 | 1.7 | 1.25 | 1.22 | 0.985 | 1.08 | 0.358 | 1.24 | 0.262 | 0.572 | 0.609 | 0.551 | 0.376 | 1.85 | 0.989 | 0.84 | 0.27 | 0.413
15 | CGTCCAAGGTCAGAGAGGTCAGTGAATGCCGAGT | 3.16 | 3.45 | 0.28 | -0.412 | 5.38 | 6.23 | 12.3 | 5.74 | 3.8 | 5.21 | 5.19 | 6.25 | 6.97 | 3.52 | 5.73 | 4.19 | 2.86 | 5.68
